High-throughput results (PubChem)
S2 tox: viability counter-screen for ATXN expression inhibitors | 400,000 tested, 0.49% active | Potency, µM (highest dose often 56.7 µM), actives largely listed as cytotoxic | AID 651635 | S2 cells (HEK-293 line with an ATXN2-luciferase reporter) viability, CellTiter-Fluor protease fluorescence, 24 h; also: nearly all actives have a fitted effect of over 40% in size
ATXN2 expr inh: ATXN2 expression inhibition | HEK-293 ATXN2-luciferase reporter, luminescence, 24 h | Potency, µM (doses to about 57 µM), for inactives: top-dose activity change, negative = inhibition, usual class: inhibitors | 360,000 tested, 0.72% active; also: % is scaled to controls: 0 for no effect and ±100 for the full control effect; nearly all actives have a fitted effect of over 55% in size
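qHTS (up to 57 uM final) was run with 24 h compound exposure of reporter cells at 37 °C. Each well was multiplexed: SteadyGlo luminescence measured ATXN2-luciferase expression after a fluorogenic Gly-Phe-AFC viability readout (25 uM final).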
TGFb inhibitor: inhibitors of TGF-b signaling. HepG2 CAGA-GFP TGF-b/SMAD3 reporter, GFP fluorescence, 18 h; TGF-beta stimulated, 500 pg/mL final. AID 588855. Potency, µM (top dose mostly 46.1 µM), inactives show at the top dose activity, negative = inhibition, hits mostly inhibitors. 410,000 tested, 1.2% active; also: % is scaled to controls: 0 for no effect and ±100 for the full control effect; nearly all actives have a fitted effect of over 65% in size
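GFP signal (ex488/em500-530) from TGF-beta-stimulated HEPG2 CAGA-GFP cells, 500 pg/mL final, 18 h at 37 degrees C in DMEM plus 1% FBS, normalized to unstimulated and DMSO-stimulated controls.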
HepG2 tox: HepG2 cytotoxicity, counter-screen for TGF-b inhibitors; Potency, µM (highest dose often 46.1 µM), for inactives: top-dose activity change, negative = cytotoxicity, most hits filed as cytotoxic; HepG2 CAGA-GFP viability, ATP luminescence, 18 h; 410,000 tested, 0.76% active
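CellTiter-Glo luminescence gave cytotoxicity after 18 hours at 37 degrees C. The cells were HepG2 CAGA-GFP in 1% FBS DMEM, stimulated with 500 pg/mL TGF-beta after compound addition. %Activity was normalised to no-cell wells (complete cell-killing) and DMSO (no toxicity), and curves were fitted and classified.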
HT1080NT lethal: kills 2HG-producing HT-1080-NT fibrosarcoma cells; HT-1080-NT fibrosarcoma viability, CellTiter-Glo ATP luminescence, 48 h; Potency, µM (doses to about 46.1 µM), for inactives: at the highest dose activity, negative = less viability, hits mostly cytotoxic; 360,000 tested, 1.6% active;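 also: NT is the 2HG producing partner of a matched IDH1 knockdown line; 0% = DMSO-treated cells and -100% = media-only wells without cells; nearly all actives have a fitted effect of over 55% in size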
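Viability by CellTiter-Glo luminescence after 48 h compound exposure at 37C of HT-1080-NT cells (750/well, RPMI, 5% FBS). % activity scaled between DMSO wells and medium-only wells, then curve-fitted and categorized by curve class.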
HT1080 IDH1KD tx: HT-1080 IDH1 knockdown cell toxicity (counter line); HT-1080 IDH1 knockdown viability, ATP luminescence, 48 h; Potency, µM (highest dose often 46.1 µM), for the others: at the top dose activity, negative = toxicity, hits mostly cytotoxic; 360,000 tested, 2% active; AID 686971;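 also: 0% = DMSO wells and -100% = cell-free medium wells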
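In this qHTS, HT-1080 cells depleted of IDH1 are exposed for 48 h at 37 °C to compound titrations. Toxicity is scored from CellTiter-Glo luminescence, with DMSO as full viability and medium alone as none.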
Active calls of the source: *; i = inactive; ? = inconclusive; . = not tested or not shown. Shown are actives, neighbours in structure and some others; about 3.8% of the full set was active somewhere. Calls follow the shape of the dose curve; as a rule, active = well fitted curve in the direction sought with a large enough effect; inconclusive = small, poorly fitted or top-dose-only effect, or another doubt; inactive = no such curve, though single readings can be large; an effect the other way counts as inactive or inconclusive. Potency is read from the fitted curve at half-maximal effect.

SMILES | S2 tox | ATXN2 expr inh | TGFb inhibitor | HepG2 tox | HT1080NT lethal | HT1080 IDH1KD tx
COc1ccccc1CNC(=O)CCCn1c(=O)c2ccccc2n(Cc2ccccc2F)c1=O | i | 10% | 7% | -2% | . | .
O=C1CC[C@H](C(=O)N2CCCCC2)N1 | i | 13% | . | . | . | .
N[C@@]1(C(=O)O)CS(=O)(=O)[C@H]2[C@H](C(=O)O)[C@H]21 | . | -13% | . | . | . | .
O=C(Nc1ccccc1)c1cc(C2CCCN(C(=O)C3CC3)C2)on1 (configuration not stated) | i | 10µM* | 1% | 8.9µM* | -45% | 0%
CCC(C)(C)NC(=O)c1ccc(Sc2nncn2C)c([N+](=O)[O-])c1 | i | -24% | 3% | 3% | -8% | 3%
COc1ccccc1CN(C)C(=O)c1cc(-c2cc(OC)c(OC)c(OC)c2)nc2ccccc12 | ? | -32% | -31% | -8% | 15µM* | 18µM*
O=C(NNC(=S)NC1CCCCC1)c1sc2ccccc2c1Cl | i | 7% | ? | -50% | ? | ?
Nc1ncnc2c1c(-c1cccc(OCc3ccccc3)c1)cn2C1CC(CN2CCCC2)C1 (configuration not stated) | . | 31µM* | . | . | . | .
C=CCN(CC=C)C(=S)NC(=O)c1ccc(OC)c(Br)c1 | ? | ? | -27% | -14% | ? | 3.2µM*
COc1cc(OC)c(-c2c3cc(O)c(=O)cc-3oc3cc(O)c(O)cc23)cc1OC | 13µM* | -31% | ? | -10% | ? | ?
O=C1NC(c2ccc(Cl)c([N+](=O)[O-])c2)Nc2ccccc21 (configuration not stated) | i | -21% | -11% | -44% | ? | -27%
COc1ccc(-c2cc(-c3nc4ccccn4c3NCc3ccccc3)ccc2OC)cc1 | 7.9µM* | 4µM* | ? | -15% | ? | ?
CCC(=O)N[C@@H]1c2ccccc2C2(CCN(Cc3ccccn3)CC2)[C@H]1OC | i | . | . | . | . | .
CCn1nc(C)cc1C(=O)NCC1Cc2cc(C)cc(-c3ccccc3C(=O)OC)c2O1 (configuration not stated) | i | . | . | . | . | .
O=C(Nc1ccccc1)Nc1csc2ccccc12 | i | 41% | ? | 18µM* | -22% | ?
O=C1NC(c2ccc(O)cc2)Nc2ccccc21 (configuration not stated) | i | -6% | 0% | -12% | ? | ?
C=CCn1c(=N)n(CC(=O)c2cccc([N+](=O)[O-])c2)c2ccccc21 | ? | -19% | 0% | 0% | -18% | 0%
O=S1(=O)CCC(NC(=S)SCCOc2ccccc2)C1 (configuration not stated) | ? | -18% | 20µM* | -40% | -24% | -16%
CC(C)(C)n1ncc2c(=O)n(Cc3ccc(F)c(C(F)(F)F)c3)cnc21 | . | . | ? | -12% | . | .
COc1ccc2nc(N3C(=O)CNC3=S)sc2c1 | ? | ? | ? | -61% | -1% | 0%
CC(NC(=S)NC1CCCCC1)c1ccc(C(C)(C)C)cc1 (configuration not stated) | i | ? | ? | -15% | -27% | 23µM*
CSCCC(NS(=O)(=O)c1ccc2c(c1)oc(=O)n2C)C(=O)NCc1ccc(Cl)cc1 (configuration not stated) | . | . | -1% | 1% | . | .
Cn1c(=O)c([N+](=O)[O-])c(-n2cnc3ccccc32)c2ccccc21 | ? | ? | 13µM* | -45% | ? | ?
CCCCOc1ccc(C(=O)N2CCN(CCc3ccncc3)CC2)cc1 | i | -5% | 26% | -4% | . | .
CCOC(=O)C(=O)NNc1ccc(F)cc1 | i | -20% | 14% | 5% | 12µM* | 8.2µM*
SMILES | S2 tox | ATXN2 expr inh | TGFb inhibitor | HepG2 tox | HT1080NT lethal | HT1080 IDH1KD tx
Cc1ccc(N(CC(O)Cn2c3ccccc3c3ccccc32)S(=O)(=O)c2ccc(F)cc2)cc1 (configuration not stated) | . | . | 8.9µM* | 14µM* | . | .
CCCCCNc1nc(N2CCCC2)c2c(c1C#N)CCN(C)C2 | ? | -22% | ? | 22µM* | 29µM* | ?
C=CCOc1ccc(-c2nc3c(c(=O)[nH]c(=O)n3CCCC)n2C)cc1Br | i | -27% | 10% | -8% | 7% | 0%
CCN(CC)CCCNC(=O)c1ccc2c(c1)N(Cc1c(F)cccc1Cl)C(=O)c1ccccc1S2 | i | 20µM* | 10µM* | 11µM* | . | .
COc1cccc2sc3ccc(C#CC4(N)CCCCC4)cc3c(=O)c12 | ? | -31% | ? | -98% | -15% | -14%
CCCCN(Cc1ccccc1)S(=O)(=O)c1ccc2c(c1)CC(C)N2C(=O)CC (configuration not stated) | i | 5% | ? | -28% | . | .
O=C(NCc1ccc(F)cc1Cl)c1ccc(CSCc2ccccc2Cl)o1 | . | . | 13µM* | -32% | . | .
CC1CCN(CC(=O)n2c3c(c4ccccc42)CCCC3)CC1 | i | -7% | 0% | -22% | ? | ?
CN(C)CCNc1ncnc2c1sc1nc(N3CCOCC3)c3c(c12)CC(C)(C)SC3 | ? | 20µM* | -2% | -96% | ? | ?
O=S(=O)(c1ccc(NC(=S)N/N=C/c2ccc(O)c(O)c2)cc1)N1CCOCC1 | i | 1% | ? | -14% | -4% | -3%
O=C(NCCCc1ccccc1)c1cccc(Br)c1 | i | . | 17% | 33% | 14% | 14%
OCCCCNCc1ccc(OCc2ccc(Cl)cc2Cl)cc1 | 25µM* | 25µM* | ? | 10µM* | ? | ?
